# Bioassay records from PubChem.
# An excerpt weighted towards active compounds, which were near 2.9% of everything screened.
# IP6K1 inhibitor: Primary qHTS assay for small molecule inhibitors of Inositol hexaphosphate kinase 1 (IP6K1) | IP6K1 kinase, ADP-Glo luminescence, 2 h; active compounds read low | hit rate 0.81% among 140,000 | activity change, % (series mostly up to about 58 µM); in the data active means activity change below about -25%; further: on the % scale 0 is the no-effect control and ±100 the full control effect
#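 ADP-Glo luminescence measures ADP made by human IP6K1 during a 2 h RT reaction with ATP/IP6 (mix at 1.3 mM/130 uM); top library doses 57.5 and 19.1 uM final.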
# SNCA expr inh: Primary qHTS assay for inhibitors of alpha-synuclein gene (SNCA) expression. HEK-293 SNCA-luciferase knock-in, luminescence, 24 h. Potency, µM (titrated, usually from 57.2 µM), inactives show at the top dose activity change, negative = inhibition, actives largely listed as inhibitors. hit rate 0.17% among 140,000. AID 1671194, 2021;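 further: potency means the concentration at half of the fitted maximal effect; plate controls were DMSO cells for no effect and cell-free wells for full effect; nearly all actives have a fitted effect of over 45% in size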
# SNCA viab count: GF-AFC viability counterscreen for inhibitors of alpha-synuclein gene (SNCA) expression | HEK-293-SNCA-luc viability, GF-AFC fluorescence, 24 h | Potency, µM (titrated, usually from 57.1 µM), without a hit: at the top dose activity change, negative = cytotoxicity, hits mostly cytotoxic | hit rate 0.12% among 150,000 | AID 1671193, 2021;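 further: potency means the concentration at half of the fitted maximal effect; 0% = DMSO-treated cells and -100% = medium-only wells without cells; nearly all actives have a fitted effect of over 30% in size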
#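 HEK-293-SNCA-luc cells (1500/well) plated 24 h, then exposed 24 h to a dilution series; GF-AFC added 30 min at 37C, fluorescence 405/540 nm; normalised to medium-only and DMSO wells, Hill fit.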
# KDM5B inh: Primary screen for KDM5B Histone Demethylases FDH-coupled qHTS | Lysine-specific demethylase 5B (Homo sapiens), Q9UGL1 | KDM5B demethylase, FDH-coupled NADH fluorescence (FDH is formaldehyde dehydrogenase) | Potency, µM (highest dose often 57.7 µM), hits mostly inhibitors | hit rate 2.6% among 220,000 | AID 1347165, 2019; further: potency means the concentration at half of the fitted maximal effect; 0% is about no effect; nearly all actives have a fitted effect of over 70% in size
# Target sequence (Q9UGL1 whole entry, looked up): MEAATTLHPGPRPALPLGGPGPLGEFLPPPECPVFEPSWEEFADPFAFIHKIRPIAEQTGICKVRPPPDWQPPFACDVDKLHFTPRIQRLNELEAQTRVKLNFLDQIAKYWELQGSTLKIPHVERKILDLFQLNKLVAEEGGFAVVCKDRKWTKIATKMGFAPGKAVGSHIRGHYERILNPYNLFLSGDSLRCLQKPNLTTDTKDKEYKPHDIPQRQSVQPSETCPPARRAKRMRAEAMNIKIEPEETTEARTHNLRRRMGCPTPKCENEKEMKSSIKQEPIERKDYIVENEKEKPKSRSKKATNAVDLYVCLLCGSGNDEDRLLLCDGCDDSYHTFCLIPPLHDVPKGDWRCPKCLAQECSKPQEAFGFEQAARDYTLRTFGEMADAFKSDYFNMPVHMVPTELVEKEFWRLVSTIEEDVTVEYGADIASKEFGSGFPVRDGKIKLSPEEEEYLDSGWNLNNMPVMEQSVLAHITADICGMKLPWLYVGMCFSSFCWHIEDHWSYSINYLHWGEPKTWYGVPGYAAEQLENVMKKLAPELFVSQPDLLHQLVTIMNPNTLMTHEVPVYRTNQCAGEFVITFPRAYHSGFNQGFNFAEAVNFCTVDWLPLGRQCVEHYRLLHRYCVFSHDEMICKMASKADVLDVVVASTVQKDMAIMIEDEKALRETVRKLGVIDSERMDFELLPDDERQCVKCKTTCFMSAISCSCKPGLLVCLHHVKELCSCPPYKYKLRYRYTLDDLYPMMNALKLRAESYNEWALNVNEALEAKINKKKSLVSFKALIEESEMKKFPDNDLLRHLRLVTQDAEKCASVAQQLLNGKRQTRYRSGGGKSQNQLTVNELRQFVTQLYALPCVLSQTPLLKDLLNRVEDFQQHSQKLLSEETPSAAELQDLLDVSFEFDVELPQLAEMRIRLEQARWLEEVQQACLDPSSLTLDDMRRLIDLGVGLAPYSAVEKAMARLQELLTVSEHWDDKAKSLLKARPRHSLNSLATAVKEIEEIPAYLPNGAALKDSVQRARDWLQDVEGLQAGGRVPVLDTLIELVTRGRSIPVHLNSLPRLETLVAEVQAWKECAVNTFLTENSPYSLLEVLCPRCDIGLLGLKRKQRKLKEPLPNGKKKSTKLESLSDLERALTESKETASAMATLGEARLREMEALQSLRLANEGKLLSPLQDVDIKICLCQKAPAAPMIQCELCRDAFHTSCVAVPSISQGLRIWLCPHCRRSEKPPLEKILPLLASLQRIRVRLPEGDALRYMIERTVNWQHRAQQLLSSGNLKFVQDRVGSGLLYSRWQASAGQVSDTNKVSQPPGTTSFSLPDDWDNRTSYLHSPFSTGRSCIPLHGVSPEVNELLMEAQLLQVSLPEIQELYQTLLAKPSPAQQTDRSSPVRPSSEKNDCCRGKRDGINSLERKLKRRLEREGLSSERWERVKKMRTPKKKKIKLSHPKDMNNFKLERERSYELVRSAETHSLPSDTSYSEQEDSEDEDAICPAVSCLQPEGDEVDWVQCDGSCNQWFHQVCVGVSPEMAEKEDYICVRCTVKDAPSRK
#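 qHTS format, multiple compound concentrations. Buffer 50 mM HEPES pH 7.5/0.01% Tween-20; 200 nM KDM5BΔAP final; 10 min compound preincubation; substrate-mix levels 12.5 µM peptide, 25 µM α-KG, 0.25 mM NAD⁺; 30 min RT; ΔRFU.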
# * hit, by the source's call; i = inactive; ? = inconclusive; nt = no result shown; [ ] = dose if it differs, or a comment. Unless noted, the call rests on the fitted dose curve; in most records, active means well fitted curve in the direction sought with a large enough effect; inconclusive means small, poorly fitted or top-dose-only effect, or another doubt; inactive means no such curve, though single readings can be large; an effect the other way counts as inactive or inconclusive.
SMILES,IP6K1 inhibitor,SNCA expr inh,SNCA viab count,KDM5B inh
COCCNC(=O)c1ccc2c(c1)N(C)C(CC(=O)NC1CCC1)CO2 (centres undefined),12,-27%,2%,28µM*
COc1ccc(-c2nc(S(=O)(=O)c3ccc(C)cc3)c(N3CCCCC3)o2)cc1,-2,-2%,10%,?
Cc1noc([C@@H]2CN(C(=O)c3ccc4cc[nH]c4c3)C[C@H]2CO)n1,-5,6%,-5%,25µM*
O=C(NCc1ccccn1)c1ccc(-c2ccc(N3CCCCC3)nc2)cc1,-6,55%,-5%,16µM*
O=C(NCC(=O)N1CCN(c2cccc(Cl)c2)CC1)NCc1ccc(F)cc1,nt,nt,nt,i
COc1ccc(-c2cc3c(nc2OC)nc(CC2CC2)n3C)cc1,8,82%[87.6 µM],-11%[87.6 µM],35µM*
CC(=O)NCC(=O)N1CCCn2cc(-c3cccc(C#N)c3)nc21,10,-19%,-11%,i
COc1cncc(N2C[C@H]3[C@H](C2)[S+](=O)([O-])C(C)(C)C(=O)N3Cc2ccccc2)c1,-5,?,-9%[87.6 µM],7.1µM*
CCCCCn1nc(C(=O)NCC(=O)Nc2ccc(Br)cc2C)c2ccccc2c1=O,nt,nt,nt,i
C=CCOc1cc(C)c2c(c1C)[C@H](O)C([C@H](C)C(=O)N(C)Cc1ccccc1)CC2 (some centres undefined),-6,-6%[87.6 µM],-2%[87.6 µM],35µM*
CC(=O)Nc1cc(C(=O)NC2CCCCC2)c2ccc(C)nc2c1,9,-18%,3%,22µM*
CC1(C)C2CCC1(C)C(NC(=O)C1CCC1)C2 (centres undefined),nt,nt,nt,i
CCN1CCN(C(=O)c2ccc(-c3nnc4ccc(NC(=O)C5CC5)cn34)cc2)CC1,-8,5%,9%,28µM*
Cc1oc2cc(OC(=O)N3CCOCC3)ccc2c(=O)c1Oc1ccccc1Br,nt,nt,nt,i
COc1ccc(-c2nc(C(=O)N3CCN(c4ncccn4)CC3)n3ccccc23)cc1,12,10%,-4%,32µM*
O=C1CCC[C@@H]2C3CC(CN(C4CCN(C(=O)C5(c6ccccc6)CC5)CC4)C3)CN12 (some centres undefined),48,-11%,9%,?
COc1cccc(-c2cc(C(=O)NCc3c(C)cc(C)[nH]c3=O)c3c(c2)N(C(C)C)CCO3)c1OC,-18,-21%,-7%,28µM*
Oc1[nH]c2ccccc2c1N=Nc1ccccc1,nt,nt,nt,i
O=C(Nc1ccccc1)c1cc(C2CC2)nc2ccccc12,nt,nt,nt,i
CNC(=O)c1cc(C2CC2)nc2c1c(C1CCN([S+](=O)([O-])c3ccsc3)CC1)nn2C,-12,nt,nt,nt
O=C(NC1CCC(O)CC1)c1ccc(-c2ncc3cnc(-c4cccc(F)c4)cn23)cc1 (centres undefined),-8,3%[87.6 µM],-15%[87.6 µM],22µM*
Cn1nccc1-c1cc2c(ccn2C)c(C(=O)NCc2cccnc2)n1,32,10%[87.6 µM],1%[87.6 µM],i
COc1ccc(Cl)cc1C(C(=O)O)N1CCCN(c2ncccn2)CC1 (centres undefined),27,0%,4%,28µM*
CCc1nncn1C1CCN(C(=O)c2ccc(OC)cc2)CC1,-3,5%,16%,i
COc1ccccc1-c1cc(C(=O)NCCc2ccc(Cl)cc2)c2cnn(C)c2n1,-10,8%,-7%,79µM*
SMILES,IP6K1 inhibitor,SNCA expr inh,SNCA viab count,KDM5B inh
Cc1cc(NC(=O)Cn2ccn3nc(-c4ccc(F)cc4)c(CO)c3c2=O)n[nH]1,32,19%,16%,?
O=C(NC1CC1)c1ccc2cncn2c1,-1,8%[87.6 µM],-1%[87.6 µM],32µM*
O=C(NC1CC1)c1ccc2nccn2c1,7,19%[87.6 µM],4%[87.6 µM],nt
O=C1NCN(Cc2ccc(Cl)cc2)C12CCN(CC1CC1)CC2,12,-31%[87.6 µM],0%[87.6 µM],i
CCC(O)c1cc2n(n1)CCN(C(=O)c1nc(N)nc3c1CCCC3)C2 (centres undefined),11,-4%,-7%,28µM*
O=C(Nc1ccc(F)c(Cl)c1)c1cc2n(n1)CC(c1ccc(Cl)cc1)OC2 (centres undefined),11,0%,-2%,25µM*
CNC(=O)c1ccc2c(c1)NC(C)(CCCCc1ccccc1)CO2 (centres undefined),-10,-17%[87.6 µM],-19%[87.6 µM],32µM*
O=C(c1cccc(F)c1)N1CCC(Oc2ccccc2-c2nc(-c3ccncc3)no2)C1 (centres undefined),16,17%,8%,i
Cc1ccc(C(CC(=O)N2CCc3ccccc3C2)c2cn(C)c3ccccc23)cc1 (centres undefined),4,4%,9%,18µM*
c1cc(-c2noc([C@@H]3CCCN3C3CCOCC3)n2)cc(N2CCCC2)n1,0,65%[87.6 µM],0%[87.6 µM],?
CCc1nc2c(c(-c3ccc(OC)cc3)n1)CCN([S+](=O)([O-])c1cccc(OC)c1)CC2,7,-25%,-16%,i
COC(=O)[C@@H]1Cc2c([nH]c3ccccc23)[C@H]2C[C@@H](NCCNC(C)=O)C[C@@H](c3ccc(C)cc3)N21,-11,-14%,2%,28µM*
CCOc1cccc(CNC(=O)C2CCCN(c3cnc4nc(C)c(C)nc4c3)C2)c1 (centres undefined),-9,?,14%,i
COc1ccc(CN2CCN3C(=O)N(Cc4ccc(C)cc4)C[C@H]3C2)cc1,-2,-28%[87.6 µM],-3%[87.6 µM],i
O=C1CC2(CCN(Cc3ccsc3)CC2)Oc2ccccc21,11,132%[87.6 µM],10%[87.6 µM],35µM*
O=C(Cc1c(F)cccc1Cl)NCc1cccc(NC(=O)c2ccncc2)c1,nt,nt,nt,i
C[C@@H]1CN(C(=O)c2ccc3c(c2)NC(C)(CCCCc2ccccc2)CO3)C[C@H](C)O1 (some centres undefined),-11,-25%[87.6 µM],11%[87.6 µM],35µM*
COC[C@@H]1CN(c2cnccn2)C[C@H]1C(=O)NCc1ccc(C)c(C)c1,13,-12%,-19%,18µM*
Cc1cc(C)c(C(=O)N[C@H](C2CCNCC2)C2CC(O)C2)c(C)c1 (some centres undefined),27,-15%,0%,i
O=c1c2cc(-c3cccs3)nn2ccn1CC(O)c1cccc(Cl)c1 (centres undefined),2,13%,-8%,20µM*
CCN(Cc1ccncc1)C(=O)CCC1CCN(S(=O)(=O)c2ccccc2)CC1,20,-7%,2%,i
CN1CC(=O)N(C2CCCNC2)Cc2c1ncnc2N(C)Cc1ccc(F)cc1 (centres undefined),-12,9%,0%,22µM*
C=C1C(=O)O[C@@H]2[C@H]3C(C)=CC(=O)C3=C(C)[C@@H](OC(=O)/C(C)=C\C)[C@H](O)[C@@H]12,8,nt,?,nt
CC(C)NC(=O)N1CCC(N2CCN(Cc3ccc(F)cc3)C(=O)C2=O)CC1,10,18%,-11%,i
COC(=O)c1ccc(COC(=O)c2ccc(C)cc2C)cc1,nt,nt,nt,i
CN(Cc1ccco1)C(=O)c1ccc(-c2ccc(N3CCCCCC3)nc2)cc1,-6,31%,-7%,28µM*
